From PubChem BioAssay (Tox21)
Values without a mark were called inactive. Records with an inconclusive call do not appear. Where a call stands in place of a potency, no number is given. Active and inactive are the calls of the source. Unless noted, calls come from the whole dose curve.

How the values were obtained:
[1] = Nuclear factor erythroid 2-related factor 2/antioxidant responsive element (Nrf2/ARE) small molecule agonists: qHTS cell viability counter screen in human keratinocytes (AID 1919968; active = well fitted curve in the direction sought with a large enough effect in the repeat runs; an effect the other way counts as inactive or inconclusive; note: nearly all actives have a fitted effect of over 55% in size; note: potency is the fitted concentration of half-maximal effect)
How it was run: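 KeratinoSens cells (HaCaT keratinocytes stably carrying an ARE-luciferase reporter) were seeded at 1,500 cells/well and rested 5 h at 37 C/5% CO2. They were then exposed to compounds in DMSO for 23 h. Viability was read by CellTiter-Fluor fluorescence after 1 h.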

[2] = Nuclear factor erythroid 2-related factor 2/antioxidant responsive element (Nrf2/ARE) small molecule agonists: luciferase reporter gene qHTS assay in human keratinocytes (AID 1919969); note: nearly all actives have a fitted effect of over 35% in size; note: potency is the fitted concentration of half-maximal effect
[3] = biological target: Gonadotropin-releasing hormone receptor (Homo sapiens) (UniProt P30968); assay: Human gonadotropin-releasing hormone receptor (GnRHR) small molecule agonists, calcium flux assay in GnRHR-HEK293 cells (AID 1920063); note: nearly all actives have a fitted effect of over 35% in size
How it was run: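 HEK293 cells stably expressing human GnRHR were plated 18 h at 37 °C, loaded with calcium dye 1 h at 37 °C, then given compound in agonist mode; fluorescence (Ex/Em 480/540) read kinetically for 3 min at 1 s intervals.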

[4] = biological target: KiSS-1 receptor (Homo sapiens) (UniProt Q969F8); assay: Human kisspeptin (KISS1R) small molecule agonists, calcium flux assay in KISS1R-HEK293 cells (AID 1920064; active = well fitted curve in the direction sought with a large enough effect in the repeat runs; an effect the other way counts as inactive or inconclusive)
How it was run: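 HEK293 cells stably expressing human KISS1R were plated 18 h at 37 °C, loaded with calcium dye for 1 h at 37 °C, then given compound by pin tool. Fluorescence (Ex/Em 480/540) was read kinetically for 3 min.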

[5] = G protein-coupled receptor (GPCR) small molecule agonists, calcium flux assay: HEK293 wild type cell line counter screen (AID 1920065)
How it was run: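 Cells were plated and cultured 18 h at 37 C/5% CO2, then loaded with calcium dye for 1 h at 37 C. Compounds in DMSO were pin-transferred in agonist mode, and fluorescence (Ex/Em 480/540) was read kinetically for 3 min at 1 s intervals.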

[6] = p53 small molecule agonists, cell-based qHTS assay with rat liver microsomes (AID 1963578)
How it was run: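 With rat liver microsomes and NADPH present (0.5 mg/mL final each), p53RE-bla cells are treated with compound for 16 h at 37 C. LiveBLAzer detection mixture is then applied for 2 h at room temperature in the dark.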

[7] = p53 small molecule agonists, cell-based qHTS assay (AID 1963582; active = well fitted activation curve with a large enough effect in the signal ratio in the repeat runs, not every such curve was filed as active; the % refers to the signal ratio)
How it was run: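 p53RE-bla beta-lactamase reporter cells rested 5 h at 37 C/5% CO2, then received compounds in DMSO by pin transfer and were incubated 16 h at 37 C. LiveBLAzer B/G FRET substrate was loaded for 2 h at room temperature before fluorescence reading.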

[8] = biological target: Muscarinic acetylcholine receptor M1 (Homo sapiens) (UniProt P11229); assay: Cholinergic receptor muscarinic 1 (CHRM1) small molecule antagonists, cell-based qHTS assay (AID 1963588); note: nearly all actives have a fitted effect of over 40% in size; note: potency is the fitted concentration of half-maximal effect
How it was run: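 CHRM1-CHO calcium-flux assay, antagonist mode. Cells were seeded 18 h, dye-loaded 1 h at 37 C and given compound for 5 min at RT, then acetylcholine was added at 50nM. FDSS fluorescence was read 3 min; 15 concentrations, three runs.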

[9] = biological target: Muscarinic acetylcholine receptor M1 (Homo sapiens) (UniProt P11229); assay: Cholinergic receptor muscarinic 1 (CHRM1) small molecule agonists, cell-based qHTS assay (AID 1963589); note: nearly all actives have a fitted effect of over 35% in size
How it was run: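 CHO cells stably expressing human CHRM1, seeded 18 h at 37 C/5% CO2, dye-loaded 1 h at 37 C, then given compound in agonist mode; intracellular calcium fluorescence read kinetically at 1 s intervals. Fifteen concentrations, three independent runs.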

[10] = cAMP Responsive Elements (CRE) small molecule agonists, cell-based qHTS assay (AID 1963590)
How it was run: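 CRE-bla HEK 293T cells in DMEM with 10% dialyzed FBS, NEAA, pyruvate and 25 mM HEPES were plated 18 h at 37 C/5% CO2, then exposed to compounds in DMSO for 3 h before LiveBLAzer B/G FRET substrate addition.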

[11] = cAMP Responsive Elements (CRE) small molecule antagonists, cell-based qHTS assay (AID 1963591; active = well fitted inhibition curve with a large enough effect in the signal ratio in the repeat runs, not every such curve was filed as active; the % refers to the signal ratio)
How it was run: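 CRE-bla HEK293T cells were plated 18 h at 37 °C/5% CO2, pinned with compound in DMSO, then stimulated with NKH477 at 0.25 uM final for 3 h. LiveBLAzer B/G FRET substrate was added and plates incubated 2 h at room temperature.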

[12] = biological target: D(2) dopamine receptor (Homo sapiens) (UniProt P14416); assay: Dopamine D2 receptor (DRD2) small molecule antagonists, cell-based qHTS assay (AID 1963595; active = well fitted inhibition curve with a large enough effect in the signal ratio in the repeat runs, with a control signal flat; the % refers to the signal ratio; note: potency is the fitted concentration of half-maximal effect)
How it was run: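 HEK293 cells stably expressing DRD2, preincubated with 0.1 mM Ro20-1724 and compounds 10 min, were stimulated with 200 nM NKH477 plus 12 nM quinpirole for 30 min at room temperature; cAMP measured by HTRF (665/620 nm).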

[13] = p53 small molecule agonists, cell-based qHTS assay with human liver microsomes: qHTS cell viability counter screen (AID 1963579); note: nearly all actives have a fitted effect of over 45% in size; note: potency is the fitted concentration of half-maximal effect
How it was run: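 In this multiplexed counter screen, the reporter plates were subsequently treated with CellTiter-Glo so that cell viability, reflected by luminescence, could be recorded for p53RE-bla cells dosed 16 h with compounds under microsomal activation (HLM and NADPH).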

[14] = biological target: 5-hydroxytryptamine receptor 2A (Homo sapiens) (UniProt P28223); assay: 5-hydroxytryptamine receptor 2A (HTR2A) small molecule agonists, cell-based qHTS assay (AID 1963587); note: nearly all actives have a fitted effect of over 30% in size; note: potency is the fitted concentration of half-maximal effect
How it was run: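 CHO cells stably expressing human HTR2A, plated 18 h, loaded with calcium dye 1 h at 37 C. Agonist mode: compounds added and intracellular calcium fluorescence recorded kinetically for 2 min at 1 sec intervals.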

[15] = biological target: Beta-2 adrenergic receptor (Homo sapiens) (UniProt P07550); assay: Adrenergic beta2 receptor (ADRB2) small molecule antagonists, cell-based qHTS assay (AID 1963592); note: nearly all actives have a fitted effect of over 50% in size; note: potency is the fitted concentration of half-maximal effect
How it was run: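 Cells (CHO, stable ADRB2 overexpression) incubated 18-20hr at 37C; compounds added from DMSO; agonist mix (1nM isoproterenol, 100uM IBMX, 25uM Ro-20-1724) added; 0.5hr RT; d2-cAMP and anti-cAMP-cryptate added; 1hr RT; 665/615 nm read.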

[16] = biological target: D(2) dopamine receptor (Homo sapiens) (UniProt P14416); assay: Dopamine D2 receptor (DRD2) small molecule agonists, cell-based qHTS assay (AID 1963594); note: nearly all actives have a fitted effect of over 35% in size
How it was run: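 HEK293 cells stably expressing human DRD2, pre-treated with PDE inhibitor Ro20-1724 (0.1 mM final) and compound 10 min at room temperature, then stimulated with NKH477 (200nM […]) for 30 min. cAMP read by HTRF (665/620 nm).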

[17] = p53 small molecule agonists, cell-based qHTS assay with rat liver microsomes: qHTS cell viability counter screen (AID 1963580); note: nearly all actives have a fitted effect of over 45% in size
How it was run: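 Viability is assessed in parallel with the p53 reporter read: HCT-116 p53RE-bla cells receive compounds plus rat microsomes and NADPH (0.5 mg/mL final apiece), incubate 16 h at 37 C, and then CellTiter-Glo luminescence is recorded.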

[18] = p53 small molecule agonists, cell-based qHTS assay: qHTS cell viability counter screen (AID 1963581); note: nearly all actives have a fitted effect of over 45% in size
How it was run: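 p53RE-bla HCT-116 cells were exposed to compounds for 16 h at 37 C; after the beta-lactamase FRET read in the same wells, CellTiter-Glo was added and luminescence (intracellular ATP) read after 30 min at room temperature.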

[19] = biological target: 5-hydroxytryptamine receptor 2A (Homo sapiens) (UniProt P28223); assay: 5-hydroxytryptamine receptor 2A (HTR2A) small molecule antagonists, cell-based qHTS assay (AID 1963586); note: nearly all actives have a fitted effect of over 45% in size
How it was run: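 Antagonist-mode intracellular calcium assay: DOI (4 nM) added after 5 min compound pre-incubation at room temperature to dye-loaded HTR2A-CHO cells. Fluorescence followed for 3 min, sampled every second.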

[20] = biological target: Beta-2 adrenergic receptor (Homo sapiens) (UniProt P07550); assay: Adrenergic beta2 receptor (ADRB2) small molecule agonists, cell-based qHTS assay (AID 1963593);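 note: CHO cells stably overexpressing human ADRB2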
How it was run: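 CHO cells stably over-expressing ADRB2 were plated overnight at 37C, then dosed with compounds plus a stimulation mix containing 100uM IBMX and 25uM Ro-20-1724 for 0.5hr at room temperature. cAMP was measured by HTRF competition, 1hr.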

Sequence of 5-hydroxytryptamine receptor 2A (Homo sapiens) (P28223 whole entry, looked up): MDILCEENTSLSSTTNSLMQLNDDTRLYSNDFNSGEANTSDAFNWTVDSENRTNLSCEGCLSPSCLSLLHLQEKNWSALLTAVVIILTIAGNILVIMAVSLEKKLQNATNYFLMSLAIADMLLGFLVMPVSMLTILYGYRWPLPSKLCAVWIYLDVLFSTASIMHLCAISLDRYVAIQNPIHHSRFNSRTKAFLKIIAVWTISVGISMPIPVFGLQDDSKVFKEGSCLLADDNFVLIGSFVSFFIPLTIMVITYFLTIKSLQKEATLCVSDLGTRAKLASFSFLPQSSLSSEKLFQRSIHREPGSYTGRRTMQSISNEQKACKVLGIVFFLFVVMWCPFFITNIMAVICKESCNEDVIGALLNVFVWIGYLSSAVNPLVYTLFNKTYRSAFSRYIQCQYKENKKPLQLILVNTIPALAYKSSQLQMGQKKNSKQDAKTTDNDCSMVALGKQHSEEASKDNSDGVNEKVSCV
Sequence of Gonadotropin-releasing hormone receptor (Homo sapiens) (P30968 whole entry, looked up): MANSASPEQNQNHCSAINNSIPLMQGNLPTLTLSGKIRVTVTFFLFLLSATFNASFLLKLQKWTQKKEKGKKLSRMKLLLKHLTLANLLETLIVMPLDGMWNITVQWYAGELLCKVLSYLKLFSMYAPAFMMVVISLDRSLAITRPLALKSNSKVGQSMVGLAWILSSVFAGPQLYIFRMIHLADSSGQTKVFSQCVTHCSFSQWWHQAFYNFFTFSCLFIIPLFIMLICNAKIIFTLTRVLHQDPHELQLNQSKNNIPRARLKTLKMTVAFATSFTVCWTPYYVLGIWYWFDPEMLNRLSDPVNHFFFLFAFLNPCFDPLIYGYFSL
Sequence of Beta-2 adrenergic receptor (Homo sapiens) (P07550 whole entry, looked up): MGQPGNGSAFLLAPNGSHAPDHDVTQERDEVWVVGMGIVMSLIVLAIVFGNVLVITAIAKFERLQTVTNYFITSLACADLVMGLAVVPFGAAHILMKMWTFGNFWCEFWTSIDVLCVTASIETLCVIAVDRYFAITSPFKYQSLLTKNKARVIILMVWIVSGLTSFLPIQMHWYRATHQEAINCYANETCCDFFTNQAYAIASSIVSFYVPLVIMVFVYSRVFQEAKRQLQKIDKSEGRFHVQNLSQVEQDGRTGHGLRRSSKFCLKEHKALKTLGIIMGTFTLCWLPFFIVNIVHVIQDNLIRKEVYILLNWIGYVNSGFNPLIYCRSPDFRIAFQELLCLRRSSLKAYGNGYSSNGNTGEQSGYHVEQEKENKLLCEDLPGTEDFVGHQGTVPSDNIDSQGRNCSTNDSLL
Sequence of KiSS-1 receptor (Homo sapiens) (Q969F8 whole entry, looked up): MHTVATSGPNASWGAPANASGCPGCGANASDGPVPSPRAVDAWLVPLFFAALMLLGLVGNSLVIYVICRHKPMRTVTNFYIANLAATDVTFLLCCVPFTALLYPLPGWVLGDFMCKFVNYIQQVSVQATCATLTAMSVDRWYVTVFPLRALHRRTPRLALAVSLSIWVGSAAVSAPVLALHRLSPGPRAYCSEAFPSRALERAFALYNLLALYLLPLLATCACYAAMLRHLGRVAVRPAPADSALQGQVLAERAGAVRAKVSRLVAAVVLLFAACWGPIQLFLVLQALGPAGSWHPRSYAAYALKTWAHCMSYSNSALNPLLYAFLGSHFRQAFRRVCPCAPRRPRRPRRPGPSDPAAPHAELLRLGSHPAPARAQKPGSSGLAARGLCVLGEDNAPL
Sequence of D(2) dopamine receptor (Homo sapiens) (P14416 whole entry, looked up): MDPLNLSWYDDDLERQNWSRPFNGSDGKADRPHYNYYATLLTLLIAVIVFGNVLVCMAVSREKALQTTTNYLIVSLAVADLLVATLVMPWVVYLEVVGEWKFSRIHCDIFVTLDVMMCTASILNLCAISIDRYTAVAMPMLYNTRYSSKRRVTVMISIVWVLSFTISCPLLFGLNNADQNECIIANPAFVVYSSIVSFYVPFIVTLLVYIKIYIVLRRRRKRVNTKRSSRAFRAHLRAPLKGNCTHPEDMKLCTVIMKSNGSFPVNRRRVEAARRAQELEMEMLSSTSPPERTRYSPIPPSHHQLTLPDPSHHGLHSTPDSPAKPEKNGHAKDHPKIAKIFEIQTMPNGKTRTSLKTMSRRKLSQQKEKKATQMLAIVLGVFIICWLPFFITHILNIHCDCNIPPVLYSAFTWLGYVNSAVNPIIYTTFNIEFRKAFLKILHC
Sequence of Muscarinic acetylcholine receptor M1 (Homo sapiens) (P11229 whole entry, looked up): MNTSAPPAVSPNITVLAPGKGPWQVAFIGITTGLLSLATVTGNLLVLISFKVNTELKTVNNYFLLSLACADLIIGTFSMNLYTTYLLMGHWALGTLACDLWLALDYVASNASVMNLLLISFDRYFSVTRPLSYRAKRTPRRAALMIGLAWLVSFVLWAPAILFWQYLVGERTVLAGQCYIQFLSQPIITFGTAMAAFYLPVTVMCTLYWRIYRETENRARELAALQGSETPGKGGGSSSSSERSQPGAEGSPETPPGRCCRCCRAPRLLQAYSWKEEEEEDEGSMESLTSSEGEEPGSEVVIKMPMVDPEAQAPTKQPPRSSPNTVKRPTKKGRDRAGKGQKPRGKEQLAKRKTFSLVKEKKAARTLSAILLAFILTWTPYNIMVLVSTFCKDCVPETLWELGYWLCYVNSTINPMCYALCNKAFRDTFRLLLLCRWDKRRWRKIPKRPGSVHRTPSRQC

SMILES	Potency [1]	Potency [2]	Potency [3]	Potency [4]	Potency [5]	Potency [6]	Potency [7]	Potency [8]	Potency [9]	Potency [10]	Potency [11]	Potency [12]	Potency [13]	Potency [14]	Potency [15]	Potency [16]	Potency [17]	Potency [18]	Potency [19]	Potency [20]
Nc1ccc(N)c2ccccc12	27.3 µM (active)	7.69 µM (active)	inactive	inactive	inactive	inactive	inactive	inactive	inactive	inactive	inactive	inactive	–	–	–	–	–	–	–	–
CN(C)CCOc1ccc(/C(=C(/CCCl)c2ccccc2)c2ccccc2)cc1	22.8 µM (active)	inactive	inactive	inactive	inactive	inactive	–	inactive	inactive	–	–	57.2 µM (active)	30.3 µM (active)	40.9 µM (active)	57.2 µM (active)	inactive	–	–	–	–
Cc1nc2sccn2c(=O)c1CCN1CCC(=C(c2ccc(F)cc2)c2ccc(F)cc2)CC1	26.6 µM (active)	inactive	inactive	inactive	inactive	inactive	–	2.59 µM (active)	inactive	–	–	26.6 µM (active)	–	inactive	inactive	inactive	inactive	inactive	–	–
CCn1ccc(NS(=O)(=O)c2ccc(N)cc2)nc1=O	inactive	inactive	inactive	inactive	inactive	inactive	inactive	inactive	inactive	–	inactive	inactive	–	inactive	inactive	–	inactive	inactive	–	–
O=c1[nH]c2ccc(S(=O)CCN3CCC(Cc4ccc(F)cc4)CC3)cc2o1 (configuration not stated)	inactive	61.1 µM (active)	inactive	inactive	inactive	inactive	inactive	14.9 µM (active)	inactive	–	–	–	–	inactive	–	–	inactive	–	inactive	inactive
C=C1c2cccc(O)c2C(O)=C2C(=O)[C@]3(O)C(O)=C(C(N)=O)C(=O)[C@@H](N(C)C)[C@@H]3[C@@H](O)[C@H]12	inactive	inactive	inactive	inactive	inactive	–	inactive	inactive	inactive	inactive	inactive	inactive	inactive	inactive	inactive	inactive	inactive	inactive	inactive	–
C=CC(=O)N1CCOCC1	inactive	inactive	inactive	inactive	inactive	–	–	inactive	inactive	inactive	inactive	–	inactive	inactive	inactive	inactive	inactive	inactive	inactive	inactive
NC(=O)N1C(=O)C(C(=O)c2cc(Cl)cs2)c2cc(F)c(Cl)cc21 (configuration not stated)	24.3 µM (active)	inactive	inactive	inactive	inactive	inactive	–	–	inactive	–	–	inactive	–	–	–	inactive	inactive	inactive	–	–
C#CC(O)C(CC)CCCC (configuration not stated)	inactive	inactive	inactive	inactive	inactive	–	–	inactive	inactive	inactive	inactive	inactive	inactive	inactive	inactive	inactive	inactive	inactive	inactive	inactive
CC(=O)OC1C2(C)CCC(C2)C1(C)C (configuration not stated)	inactive	inactive	inactive	inactive	inactive	–	–	inactive	inactive	inactive	inactive	inactive	inactive	inactive	inactive	inactive	inactive	inactive	inactive	inactive
O=S1(=O)CCCC1	inactive	inactive	inactive	inactive	inactive	–	–	inactive	inactive	inactive	inactive	inactive	inactive	inactive	inactive	inactive	inactive	inactive	inactive	inactive
CC(C)COC(=O)C(C)C	inactive	inactive	inactive	inactive	inactive	–	–	inactive	inactive	inactive	inactive	inactive	inactive	inactive	inactive	inactive	inactive	inactive	inactive	inactive
CC/C=C\CCCCCCCCCCOC(C)=O	inactive	inactive	inactive	inactive	inactive	–	–	inactive	inactive	inactive	inactive	inactive	inactive	inactive	inactive	inactive	inactive	inactive	inactive	inactive
C=C1CCC2CC1C2(C)C (configuration not stated)	inactive	inactive	inactive	inactive	inactive	–	–	inactive	inactive	inactive	inactive	inactive	inactive	inactive	inactive	inactive	inactive	inactive	inactive	inactive
C/C=C(\C)C(C)=O	inactive	inactive	inactive	inactive	inactive	–	–	inactive	inactive	inactive	inactive	inactive	inactive	inactive	inactive	inactive	inactive	inactive	inactive	inactive
COC(=O)c1ccccc1OC	inactive	inactive	inactive	inactive	inactive	–	–	inactive	inactive	inactive	inactive	inactive	inactive	inactive	inactive	inactive	inactive	inactive	inactive	inactive
